Experimental findings from PubChem BioAssay (NCATS) are described below.

Each structure is given as a SMILES string. Inconclusive results are not listed. The source made the active and inactive calls. The call rests on the fitted dose curve; in most records, active means well fitted curve in the direction sought with a large enough effect; inconclusive means small, poorly fitted or top-dose-only effect, or another doubt; inactive means no such curve, though single readings can be large; an effect the other way counts as inactive or inconclusive.

Test [1] is described as follows: qHTS of pediatric cancer cell lines to identify multiple opportunities for drug repurposing: Confirmatory screen for control Hh wild type fibroblast cells (AID 1347121). Further: nearly all actives have a fitted effect of over 70% in size. The procedure, abridged:
(§1)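 Cells (500-1,000/well) rested 5 h, then received compounds for 48 h; metabolically active cells were measured by CellTiter-Glo luminescence. Final concentrations spanned up to 46 µM (MIPE, 11-point) or 0.59 nM-46 µM (NPC, 8-point) in primary screens, 11-point in follow-ups.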
In general terms: In qHTS, concentration-response curves come from the screen itself.

Test [2] can be described thus: qHTS of pediatric cancer cell lines to identify multiple opportunities for drug repurposing: Confirmatory screen for Rh41 cells (AID 1347123).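 Further: 48 h compound exposure; nearly all actives have a fitted effect of over 60% in size.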 The procedure, abridged: as §1
Test [3] is described as follows: qHTS of pediatric cancer cell lines to identify multiple opportunities for drug repurposing: Confirmatory screen for RD cells (AID 1347124).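 Further: cells exposed to compound for 48 h before viability readout; nearly all actives have a fitted effect of over 65% in size.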 The procedure, abridged:
as §1

Test [4] in a line: qHTS of pediatric cancer cell lines to identify multiple opportunities for drug repurposing: Confirmatory screen for Rh18 cells (AID 1347125). Further: nearly all actives have a fitted effect of over 55% in size. The procedure, abridged:
as §1

Test [5] in a line: qHTS of pediatric cancer cell lines to identify multiple opportunities for drug repurposing: Confirmatory screen for Rh30 cells (AID 1347126). Further: nearly all actives have a fitted effect of over 55% in size. The procedure, abridged: as §1
Test [6] can be described thus: qHTS of pediatric cancer cell lines to identify multiple opportunities for drug repurposing: Confirmatory screen for OHS-50 cells (AID 1347128).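 Further: compound exposure lasted 48 h at 37 degrees C; nearly all actives have a fitted effect of over 55% in size.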 The procedure, abridged:
as §1

A short description of test [7]: qHTS of pediatric cancer cell lines to identify multiple opportunities for drug repurposing: Confirmatory screen for U-2 OS cells (AID 1347122). Further: nearly all actives have a fitted effect of over 65% in size. The procedure, abridged: as §1
Test [8] has as its target Furin (Homo sapiens) (UniProt P09958). Put plainly: Furin counterscreen qHTS for Zika virus inhibitors (AID 1347149). Further: nearly all actives have a fitted effect of over 70% in size. The procedure, abridged:
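Fluorogenic cleavage of BOC-RVRR-AMC (2 microM final, Km ~15 µM) was monitored (ex 340, em 450 nm) at 37C after 15 min RT preincubation of 5 nM furin with compounds in HEPES pH 7.0 buffer with CaCl2 and Triton X-100. Percent inhibition was fitted to a 4-parameter Hill curve.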
On the technique in general: A counterscreen serves to expose hits that act by an unwanted route or on another target.

Test [9] has as its system Zika virus NS2B-NS3 protease (unlinked). Put plainly: Optimization of GU AMC qHTS for Zika virus inhibitors: Unlinked NS2B-NS3 protease assay (AID 1347151). Further: nearly all actives have a fitted effect of over 80% in size. The procedure, abridged: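 Fluorescence read-out (340 nm ex / 450 nm em) of AMC peptide cleavage, taken immediately and after 15 min at room temperature (~20% conversion). Enzyme was the unlinked NS2B–NS3 complex at 25 nM in Tris pH 8.0 buffer.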

The target in test [10] is N-terminal Xaa-Pro-Lys N-methyltransferase 1 (Homo sapiens) (UniProt Q9BV86). Kind of test: qHTS Assay for Inhibitors of N-terminal methyltransferase 1 (NTMT1): LOPAC validation of the NTMT1 SAHH-coupled ThioGlo3 Assay (AID 1347143).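 Further: SAH from peptide methylation measured as thiol fluorescence via SAHH coupling and ThioGlo3; nearly all actives have a fitted effect of over 70% in size.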 The procedure, abridged: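 Inhibition of NTMT1 methylation of peptide SPKRIA is followed by converting SAH with SAHH and labelling the released thiol with ThioGlo3. Plates are read at 340/450nm before and 30 min after reagent addition, both at room temperature.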
Sequence of N-terminal Xaa-Pro-Lys N-methyltransferase 1 (Homo sapiens) (Q9BV86 whole entry, looked up): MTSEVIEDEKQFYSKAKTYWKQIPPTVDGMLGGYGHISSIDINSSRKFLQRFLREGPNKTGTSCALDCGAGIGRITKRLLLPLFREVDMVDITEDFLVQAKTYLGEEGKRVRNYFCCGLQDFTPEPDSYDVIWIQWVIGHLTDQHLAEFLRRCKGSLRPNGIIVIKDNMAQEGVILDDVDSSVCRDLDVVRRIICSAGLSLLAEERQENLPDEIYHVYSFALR
Potency means the concentration at half of the fitted maximal effect.

Sequence of Furin (Homo sapiens) (P09958 whole entry, looked up): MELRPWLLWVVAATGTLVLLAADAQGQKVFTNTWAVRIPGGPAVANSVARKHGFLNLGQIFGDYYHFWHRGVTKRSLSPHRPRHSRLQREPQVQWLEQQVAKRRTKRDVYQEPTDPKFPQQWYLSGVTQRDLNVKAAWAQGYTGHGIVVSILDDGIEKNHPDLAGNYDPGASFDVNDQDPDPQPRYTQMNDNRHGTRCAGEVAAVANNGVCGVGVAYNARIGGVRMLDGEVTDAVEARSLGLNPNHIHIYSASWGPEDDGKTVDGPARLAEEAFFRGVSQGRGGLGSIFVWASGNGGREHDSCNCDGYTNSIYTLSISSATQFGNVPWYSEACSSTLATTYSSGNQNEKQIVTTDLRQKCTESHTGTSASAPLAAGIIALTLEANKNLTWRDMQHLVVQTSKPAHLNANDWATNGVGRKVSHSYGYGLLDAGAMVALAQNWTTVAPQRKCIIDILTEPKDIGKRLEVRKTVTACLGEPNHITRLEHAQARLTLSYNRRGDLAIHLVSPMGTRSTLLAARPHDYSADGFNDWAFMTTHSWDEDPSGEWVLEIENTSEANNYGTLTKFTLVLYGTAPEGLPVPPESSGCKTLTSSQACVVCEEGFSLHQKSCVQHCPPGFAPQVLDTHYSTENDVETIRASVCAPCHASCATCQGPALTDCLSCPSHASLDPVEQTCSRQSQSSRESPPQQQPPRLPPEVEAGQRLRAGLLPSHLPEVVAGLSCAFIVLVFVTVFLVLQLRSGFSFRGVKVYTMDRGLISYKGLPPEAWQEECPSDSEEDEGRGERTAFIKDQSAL

In the case of `CC(=O)Oc1ccc2c(c1)CC[C@@H]1[C@@H]2CC[C@]2(C)[C@@H](O)CC[C@@H]12`, the Potency result in [1], in [2], in [3], in test [4], in test [5] and in test [6] was “inactive” in each case.

Take `O=C(CCCN1CCC(O)(c2ccc(Br)cc2)CC1)c1ccc(F)cc1`: the Potency result in [1], in test [7] and in test [4] was “inactive” each time. In addition, the Potency in [2] is 18.5 µM (active).

Regarding `CCC(C(=O)OCCN(CC)CC)c1ccccc1` (centres undefined), the Potency result in test [1], in test [7], in test [2], in [3], in test [4] and in test [5] was “inactive” in each case.

For the compound `COCc1c(C(C)C)nc(C(C)C)c(/C=C/[C@@H](O)C[C@@H](O)CC(=O)O)c1-c1ccc(F)cc1`, the Potency result in [1] is “inactive”. For the same compound, the Potency in test [7] was 0.261 µM (active); in [2] it was 2.33 µM (active); in test [3] it was 0.928 µM (active); in test [4], 0.522 µM (active); in test [5] it was 0.414 µM (active); in test [6] it was 0.465 µM (active).

Take `CC(=O)OCC(=O)[C@@]1(O)CC[C@H]2[C@@H]3CCC4=CC(=O)C=C[C@]4(C)[C@H]3[C@@H](O)C[C@@]21C`: the Potency result in test [1], in [7], in test [2], in test [3], in test [4] and in test [5] was “inactive” each time. For the same compound, in test [6], the Potency result is “inactive”.

For the compound `CC1(C)O[C@@H]2C[C@H]3[C@@H]4C[C@H](F)C5=CC(=O)CC[C@]5(C)[C@H]4[C@@H](O)C[C@]3(C)[C@]2(C(=O)CO)O1`, the Potency result in [1], in test [7], in test [2], in test [3], in test [4] and in test [6] was “inactive” throughout.

Regarding `CC(=O)[C@H]1CC[C@H]2[C@@H]3C[C@H](C)C4=CC(=O)CC[C@]4(C)[C@H]3[C@@H](O)C[C@]12C`, the Potency result in test [1], in [3], in test [4] and in test [5] was “inactive” in each case. Also, the Potency in [7] was 0.329 µM (active); in test [2], 10.4 µM (active).

For `CN(C)C(=S)SC(=S)N(C)C`, the Potency result in test [1], in test [7] and in [6] was “inactive” throughout. In addition, the Potency in test [2] was 1.31 µM (active); in test [4] it was 5.22 µM (active); in test [5], 4.14 µM (active).

Turning to `C=C1C[C@H]2[C@@H]3C=C(C)C4=CC(=O)CC[C@]4(C)[C@H]3CC[C@]2(C)[C@@]1(OC(C)=O)C(C)=O`, the Potency result in [1], in test [3], in [4], in test [5] and in test [6] was “inactive” throughout.

As to `CCCCC(CC)CN=C(N)NC(N)=NCCCCCCN=C(N)NC(N)=NCC(CC)CCCC` (centres undefined), the Potency in test [1] was 2.93 µM (active); in [7] it was 4.65 µM (active); in test [2], 7.37 µM (active); in [3] it was 1.04 µM (active); in test [4], 13.1 µM (active); in [5] it was 1.47 µM (active). In addition, the Potency in [6] was 13.1 µM (active); in [8], 21.5 µM (active).

As to `CC(=O)OCC(=O)[C@@]12OC(C)(C)O[C@@H]1C[C@H]1[C@@H]3C[C@H](F)C4=CC(=O)C=C[C@]4(C)[C@@]3(F)[C@@H](O)C[C@@]12C`, the Potency entry in test [7], in test [2], in [3], in [4] and in [5] was “inactive” each time.

Regarding `C[C@H]1C[C@H]2[C@@H]3CCC4=CC(=O)C=C[C@]4(C)[C@@]3(Cl)[C@@H](O)C[C@]2(C)[C@@]1(O)C(=O)CO`, the Potency result in [1], in test [7], in test [3], in [4], in test [5] and in [6] was “inactive” throughout.

On to `NC(CO)(CO)CO`, for which the Potency entry in test [1], in test [7], in test [2], in test [3], in test [4] and in [6] was “inactive” in each case.

Regarding `COc1cc2c(cc1O)CC[C@@H]1[C@@H]2CC[C@]2(C)[C@@H](O)CC[C@@H]12`, in [9], the Potency entry is “inactive”.

`Nc1ccn([C@@H]2O[C@H](CO)[C@@H](O)C2(F)F)c(=O)n1`: the Potency result in test [8] and in [9] was “inactive” in each case.

For `CC[C@H](C)C(=O)O[C@H]1CCC=C2C=C[C@H](C)[C@H](CC[C@@H]3C[C@@H](O)CC(=O)O3)[C@H]21`, the Potency entry in [10] and in test [9] was “inactive” each time.

Regarding `CCCn1c(=O)[nH]c(=O)c2[nH]cnc21`, the Potency result in test [10] and in test [9] was “inactive” in each case.

Regarding `COc1cc(NS(C)(=O)=O)ccc1Nc1c2ccccc2nc2ccccc12`, the Potency is 50.1 µM (active) in test [10] and 29.9 µM (active) in test [9].

As for `CC(=O)OCC(=O)[C@@]12N=C(C)O[C@@H]1C[C@H]1[C@@H]3CCC4=CC(=O)C=C[C@]4(C)[C@H]3[C@@H](O)C[C@@]12C`, the Potency result in test [7] was “inactive”. In addition, the Potency in [6] is 1.31 µM (active).

As to `C[N+]1(CCCCC[N+]2(C)CCCC2)CCCC1`, the Potency entry in test [10] and in test [9] was “inactive” each time.

With `CNCCC(Oc1ccccc1C)c1ccccc1` (centres undefined), the Potency entry in test [10] and in test [9] was “inactive” throughout.

As to `O=C(O)c1cc2cc(Cc3cccnc3)ccc2o1`, the Potency result in test [10] and in [9] was “inactive” each time.

For the compound `C[C@]12CC[C@@H]3c4ccc(O)cc4CC[C@H]3[C@@H]1CC[C@@H]2O`, the Potency entry in test [9] was “inactive”.

Turning to `CC(C)(C)CC(C)(C)c1ccc(OCCOCC[N+](C)(C)Cc2ccccc2)cc1`, the Potency entry in [8] and in test [9] was “inactive” each time.

As to `CNCCC=C1c2ccccc2CCc2ccccc21`, the Potency entry in [10] and in test [9] was “inactive” each time.

Take `C[C@@H]1CN(CCCn2c3ccccc3c3ccccc32)C[C@H](C)N1`: in [7], the Potency result was “inactive”. The figures for the Potency in test [2], in test [4] and in test [5] were 16.5 µM (active), 26.1 µM (active) and 26.1 µM (active), respectively.

With `CN1C2CCC1CC(OC(=O)c1c[nH]c3ccccc13)C2` (centres undefined), the Potency entry in test [10] and in [9] was “inactive” each time.

In the case of `N[C@@H](Cc1cnc[nH]1)C(=O)O`, the Potency entry in [10] and in test [9] was “inactive” in each case.

Regarding `C1CCc2nnnn2CC1`, the Potency result in [10] and in test [9] was “inactive” each time.

As to `COc1cccc2c1C(=O)c1c(O)c3c(c(O)c1C2=O)C[C@@](O)(C(=O)CO)C[C@@H]3O[C@H]1C[C@H](N)[C@H](O)[C@H](C)O1`, the Potency was 1.47 µM (active) in [2], 5.22 µM (active) in [3], 5.22 µM (active) in test [4] and 14.7 µM (active) in [6].
